NS1 inh: blocks influenza NS1 protein function; AID 2326; hit rate 0.4% among 270,000; Potency, µM (doses to about 46.1 µM), without a hit: at the highest dose activity, positive = more growth; further: potency means the concentration at half of the fitted maximal effect; actives are rising curves; nearly all actives have a fitted effect of over 50% in size
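In this qHTS, NS1 from influenza A is expressed in budding yeast, where it slows growth. Cells are switched from glucose to 2% galactose medium (pH 6.0, -URA), treated with compound, and growth recovery is read at OD600.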
Pf growth 96h: P. falciparum growth inhibition at 96 hour, primary screen for plastid delayed-death inhibitors; P. falciparum luciferase reporter growth, 96 h; Potency, µM (titrated, usually from 28.7 µM), inactives show top-dose activity change, negative = inhibition, actives largely listed as inhibitors; hit rate 6.9% among 320,000; AID 504834; active means well fitted inhibition curve with a large enough effect; inconclusive means small, poorly fitted or top-dose-only effect, or another doubt; inactive means no such curve, though single readings can be large or run the other way; further: potency means the concentration at half of the fitted maximal effect; on the % scale 0 is the no-effect control and ±100 the full control effect
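Infected RBCs, 2% Hct / 0.05% parasitemia final; luciferase-reporter P. falciparum; cpd 96 h, 37 C, 5% CO2; luciferase detection reagent; luminescence.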
SARS PLP yeast: blocks SARS-CoV papain-like protease in a yeast assay | S. cerevisiae expressing SARS-CoV PLpro, growth rescue | Potency, µM (highest dose often 32.9 µM), without a hit: at the top dose activity, positive = growth rescue, most hits filed as activators | hit rate 0.19% among 330,000; further: potency means the concentration at half of the fitted maximal effect; 0% is about no effect; nearly all actives have a fitted effect of over 55% in size
Pf growth 48h: inhibits P. falciparum growth in the first generation, 48 h. P. falciparum luciferase growth in erythrocytes, 48 h. Potency, µM (highest dose often 28.7 µM), inactives show at the top dose activity change, negative = inhibition, actives largely listed as inhibitors. hit rate 5.9% among 310,000. AID 504832; active means well fitted inhibition curve with a large enough effect; inconclusive means small, poorly fitted or top-dose-only effect, or another doubt; inactive means no such curve, though single readings can be large or run the other way; further: potency means the concentration at half of the fitted maximal effect; on the % scale 0 is the no-effect control and ±100 the full control effect
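Growth was read as firefly luciferase luminescence after a 48 h, 37 C, 5% CO2 exposure of compounds to reporter-bearing P. falciparum cultures (0.1% parasitemia, 2% hematocrit final) in Albumax-supplemented RPMI 1640.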
Cycloheximide cs: counter-screen for Shiga toxin inhibitors: cycloheximide protein synthesis inhibition | cell reporter, cycloheximide protein synthesis inhibition counterscreen | hit rate 12% among 300,000 | max response, %; in the data active means max response mostly above about 13%, no sharp cut-off; inactive means mostly below about 14%; further: read at 38.3 µM for the half of the compounds with a filed dose; 0% is about no effect
Shiga inhibitor: inhibitors of Shiga toxin in Vero cells. Vero cells, Shiga toxin protein synthesis inhibition reporter. inhibition, % at 38.7 µM. hit rate 9.2% among 290,000. AID 2315; in the data active means inhibition mostly above about 28%, no sharp cut-off; inactive means mostly below about 43%; further: 0% is about no effect
The depositor's hits bear a star; u = inconclusive; x = not tested or not shown; + = active, no number; [ ] = dose if it differs, or a comment. Hits are enriched below; roughly 21% of the tested compounds scored in any of these assays. Unless noted, the call rests on the fitted dose curve.

SMILES | NS1 inh | Pf growth 96h | SARS PLP yeast | Pf growth 48h | Cycloheximide cs | Shiga inhibitor
O=C(COc1ccccc1)Nc1ccccc1N1CCN(c2ccccc2)CC1 | -9% | 2.9µM* | 1% | u | 1 | -2
CCOC(=O)C1CCN(C(=O)c2ccc3c(c2)NC(=O)/C(=C/c2ccccc2)S3)CC1 | 19% | u | -5% | u | -3 | 4
CCN1CCN(c2ccc(S(=O)(=O)N3CCCCC3)cc2NC(=O)c2ccc([N+](=O)[O-])o2)CC1 | x | 8.3µM* | 1% | 13µM* | x | x
O=C(CCCn1nnnc1CN1CCOCC1)N1CCC(c2ccc(F)cc2)C1 (stereo unspecified) | -1% | 7.4µM* | 5% | -36% | 7 | -23
Cc1cc(N(C)/N=C/c2ccccc2O)nc(-c2ccccc2O)n1 | x | u | -1% | u | -3 | 11
Cc1cccn2cc(COc3cccc([N+](=O)[O-])c3)nc12 | -1% | 24% | -1% | 38% | 22* | 61*
CCCCCCCCCCCCC/C=C/C(O)C(COP(=O)(O)OCCN)NC(=O)CCCCCCCCCCCCCCCCC (stereo unspecified) | x | x | x | x | -4 | 0
Cc1ccc(N2CC(C(=O)N3CCCCC3)CC2=O)cc1C (stereo unspecified) | 5% | -24% | 1% | 12% | 8 | -6
Cc1ccc(S(=O)(=O)N(C)c2ccc(C(=O)Nc3cccc(C)n3)cc2)cc1 | -45% | 0% | -7% | -2% | 1 | 12
CC(C)(C)OC(=O)N[C@@H](C(=O)OC(C)(C)C)c1ccc2c(c1)OCO2 | x | u | -1% | u | x | x
Cc1ccc(CNC(=O)C23CN(Cc4ccccc4)CC2C(c2ccc([N+](=O)[O-])cc2)=NO3)o1 (stereo unspecified) | 1% | u | -7% | u | 2 | -5
CC(C)CCN(C(=O)CCSc1ccc(F)cc1)c1c(N)n(Cc2ccccc2)c(=O)[nH]c1=O | x | u | -7% | 9.3µM* | x | x
CCOc1ccc(N2C(=O)CC(SC(=NC)Nc3ccc(F)cc3)C2=O)cc1 (stereo unspecified) | -12% | 9.3µM* | 22% | u | -2 | -4
CCOC(=O)N1CCN(Cc2nc(-c3cccc(C)c3)no2)CC1 | -2% | 6% | 6% | x | 12 | 14
CC(C)Sc1cc(Cl)nc(NC(=O)Nc2ccccc2)n1 | 1% | 15% | -1% | 2%[0.00184 µM] | 29* | 50
Fc1ccc(NC(=S)NCCc2ccc(Cl)cc2)cc1 | -76% | -10% | -55% | -26% | 48* | 93*
O=C(c1ccccc1)c1cnc(Nc2ccccc2Cl)s1 | -66% | 340% | -11% | 272% | 42* | 89*
CNc1ccccc1C(=O)OCC(=O)c1ccccc1 | 11% | 109% | 15% | 120% | 46* | 33*
CCCC(=O)Nc1c2c(nn1-c1ccc([N+](=O)[O-])cc1)CS(=O)(=O)C2 | -4% | 11% | 4% | 21% | -1 | 3
O/N=C/c1cc(Cl)ccc1OCc1cccc2ccccc12 | -154% | 63% | -31% | 3% | 9 | 56
COc1ccc(Cl)cc1N(CC(=O)N1CCCC1)S(C)(=O)=O | 1% | 4% | -3% | 3% | 2 | 28
CCNC(=S)N/N=C/c1ccc(OCc2ccc(C(=O)OC)cc2)cc1 | 2% | 26% | 4% | 22% | -2 | -3
CCC1=C[C@@H]2CN(C1)Cc1c([nH]c3ccccc13)[C@@](C(=O)OC)(c1cc3c(cc1OC)N(C)[C@H]1[C@@](O)(C(=O)OC)[C@H](OC(C)=O)[C@]4(CC)C=CCN5CC[C@]31[C@@H]54)C2 | x | x | x | x | -7 | -3
COc1cccc(NC(=O)CSc2nnc(NC(=O)c3ccco3)s2)c1 | -11% | 56% | 0% | 52% | 11 | 14
CCOC(=O)C1=C(CSc2nc(-c3ccncc3)ccc2C#N)OC(N)=C(C#N)C1c1cccnc1 (stereo unspecified) | 7% | u | 1% | 13µM* | 2 | 30
SMILES | NS1 inh | Pf growth 96h | SARS PLP yeast | Pf growth 48h | Cycloheximide cs | Shiga inhibitor
Cc1ccc2nc(-c3sc4nc(C)cc(C)c4c3N)[nH]c2c1 | 15% | -66% | -26% | 53% | 26* | 43*
CC(C)CC(=O)c1c[nH]c(C(=O)NCc2cccs2)c1 | -8% | x | 2% | 6% | 12 | -4
O=C(O)COc1ccccc1/C=N/NC(=O)c1ccc(F)cc1 | x | 16% | -6% | 23% | 3 | 3
CSc1ncc(C(C)=O)c(C)n1 | x | 37% | 0% | -6% | -1 | 7
O=C(CSc1nc2ccccc2[nH]1)c1ccccc1F | 9% | -17% | -1% | -40% | 40* | 92*
Cc1ccc(NC(=S)NC(=O)C2CC2)c(C)c1 | 1% | -28% | 1% | 26% | 34* | 64*
C[C@H](NC(=O)c1ccco1)C(=O)OCC(=O)N1CC(=O)Nc2ccccc21 | x | x | 8% | x | x | x
Oc1ccccc1C(Sc1nc2ccccc2s1)Sc1nc2ccccc2s1 | -50% | x | x | x | x | x
CCN1CCN(C(=S)Nc2cccc(C(F)(F)F)c2)CC1 | -3% | 9.3µM* | 11% | 19% | 1 | -2
CCn1nc(C)c(CN2CCC(C(=O)Nc3cccc(-c4cccc(F)c4)c3)CC2)c1C | 16% | 4% | 6% | 10µM* | -5 | -4
COc1ccc(OCCSc2nnc(-c3ccccc3)n2N)cc1 | -8% | 13% | 4% | -2% | 9 | 11
Cc1ccc(NC(=S)NC2CCCC2)cc1C | -23% | 17% | -38% | 37% | 49* | +
O=C1C=C(/C=C/c2ccccc2)C[C@@H](c2ccc3c(c2)OCO3)C1 | x | 2% | 4% | -4% | x | x
CC(C)OP(=O)(c1ccc(N(C)C)cc1)C(Nc1ccccc1)c1cccnc1 (stereo unspecified) | -6% | 0% | 19% | u | -2 | -9
Cc1nnsc1C(=O)Nc1ccc(Cl)cc1 | -3% | 21% | 11% | 0% | -1 | -1
CSc1ccc(-c2cccc([N+](=O)[O-])c2)nn1 | x | 128% | -4% | 48% | 27* | 79*
C=CCNc1oc(-c2ccc(-c3ccccc3)cc2)nc1C#N | x | x | 9% | x | x | x
CCCCCN(C(=O)CCC(=O)OCc1ccc(C(C)(C)C)cc1)c1c(N)n(CCCC)c(=O)[nH]c1=O | 24% | 8.3µM* | 9% | u | -3 | -20
CNc1ccc(-c2nc3ccccc3s2)cc1 | x | x | x | x | -18 | -8
CN(C)c1ccc(-c2n[nH]c(=S)n2-c2ccccc2)cc1 | x | u | 1% | 2%[5.75 µM] | 8 | -3
COc1ccc2sc(-c3ccc(N(C)C)cc3)c(C#CC(C)(C)O)c2c1 | x | u | -1% | u | x | x
